# Data reported in article PMC7862700, “An all-to-all approach to the identification of sequence-specific readers for epigenetic DNA modifications on cytosine”.
# Experiments:
# Assay in all cases: DAPPL (digital affinity profiling via proximity ligation, sequencing); 10 mM Tris-HCl pH 7.5, 50 mM NaCl, 1 mM DTT, 4% glycerol, room temperature, 30 min; GST-TFs on glutathione beads, 16-mer random dsDNA library, 0.1% formaldehyde crosslink after washing; high values mean tight binding
# Conditions in all cases: protein: recombinant; tags: N-terminal GST; dsDNA, one strand shown
# FLI1 = target: T1, FLI1 (Homo sapiens, UniProt Q01543 1-452)
# T1 sequence: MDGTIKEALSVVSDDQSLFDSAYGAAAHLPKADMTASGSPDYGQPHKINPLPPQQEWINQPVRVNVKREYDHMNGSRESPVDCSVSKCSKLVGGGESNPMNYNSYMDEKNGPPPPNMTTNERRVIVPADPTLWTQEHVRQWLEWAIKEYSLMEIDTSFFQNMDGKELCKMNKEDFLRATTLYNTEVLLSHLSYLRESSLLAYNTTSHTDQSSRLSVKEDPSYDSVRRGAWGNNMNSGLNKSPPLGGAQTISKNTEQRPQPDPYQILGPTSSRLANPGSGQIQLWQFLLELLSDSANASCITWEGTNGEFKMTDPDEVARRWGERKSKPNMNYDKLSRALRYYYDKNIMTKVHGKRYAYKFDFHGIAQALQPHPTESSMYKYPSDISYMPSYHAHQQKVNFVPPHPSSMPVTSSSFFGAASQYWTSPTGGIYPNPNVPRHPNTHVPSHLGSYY
# Summary of the method: (§1)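 Yeast served to express human transcription factors as GST fusions, which were then captured on glutathione beads and labelled with DNA barcodes. Pooled with a tag-only sample, they were incubated with 200 nmole of a 16-mer random double-stranded DNA library for 30 min at room temperature in Tris/NaCl/DTT/glycerol buffer, washed, crosslinked with 0.1% formaldehyde, ligated by proximity, amplified by PCR and sequenced. Dividing each hexamer's read frequency for a factor by its frequency for the tag-only sample gives the binding signal.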
# ELK1 = target: T2, ELK1 (Homo sapiens, UniProt P19419 1-428)
# T2 sequence: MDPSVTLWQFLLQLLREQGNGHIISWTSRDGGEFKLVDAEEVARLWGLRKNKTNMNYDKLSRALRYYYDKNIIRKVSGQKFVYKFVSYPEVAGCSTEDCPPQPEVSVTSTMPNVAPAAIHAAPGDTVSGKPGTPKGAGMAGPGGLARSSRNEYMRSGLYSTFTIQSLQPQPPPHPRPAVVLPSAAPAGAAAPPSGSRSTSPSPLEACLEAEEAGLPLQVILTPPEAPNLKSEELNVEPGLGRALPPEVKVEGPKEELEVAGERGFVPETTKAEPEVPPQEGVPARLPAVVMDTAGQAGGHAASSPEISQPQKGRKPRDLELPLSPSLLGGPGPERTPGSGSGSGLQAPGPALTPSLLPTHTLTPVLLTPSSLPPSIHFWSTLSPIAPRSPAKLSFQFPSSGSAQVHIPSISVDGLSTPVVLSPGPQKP
# Summary of the method: as §1
# GABPA = target: T3, GABPA (Homo sapiens, UniProt Q06546 1-454)
# T3 sequence: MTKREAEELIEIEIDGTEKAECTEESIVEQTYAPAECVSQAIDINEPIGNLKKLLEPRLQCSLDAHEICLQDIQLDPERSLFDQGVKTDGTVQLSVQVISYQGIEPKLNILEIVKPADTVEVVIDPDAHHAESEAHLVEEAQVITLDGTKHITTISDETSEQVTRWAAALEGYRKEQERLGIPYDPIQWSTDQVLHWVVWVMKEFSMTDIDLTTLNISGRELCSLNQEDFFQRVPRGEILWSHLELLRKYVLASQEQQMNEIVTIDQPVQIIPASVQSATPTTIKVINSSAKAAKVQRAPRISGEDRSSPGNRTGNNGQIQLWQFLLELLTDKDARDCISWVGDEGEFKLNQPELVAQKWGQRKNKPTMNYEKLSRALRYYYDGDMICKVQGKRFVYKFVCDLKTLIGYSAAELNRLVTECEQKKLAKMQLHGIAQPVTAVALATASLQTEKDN
# Summary of the method: as §1
# ERG = target: T4, ERG (Homo sapiens, UniProt P11308 1-479)
# T4 sequence: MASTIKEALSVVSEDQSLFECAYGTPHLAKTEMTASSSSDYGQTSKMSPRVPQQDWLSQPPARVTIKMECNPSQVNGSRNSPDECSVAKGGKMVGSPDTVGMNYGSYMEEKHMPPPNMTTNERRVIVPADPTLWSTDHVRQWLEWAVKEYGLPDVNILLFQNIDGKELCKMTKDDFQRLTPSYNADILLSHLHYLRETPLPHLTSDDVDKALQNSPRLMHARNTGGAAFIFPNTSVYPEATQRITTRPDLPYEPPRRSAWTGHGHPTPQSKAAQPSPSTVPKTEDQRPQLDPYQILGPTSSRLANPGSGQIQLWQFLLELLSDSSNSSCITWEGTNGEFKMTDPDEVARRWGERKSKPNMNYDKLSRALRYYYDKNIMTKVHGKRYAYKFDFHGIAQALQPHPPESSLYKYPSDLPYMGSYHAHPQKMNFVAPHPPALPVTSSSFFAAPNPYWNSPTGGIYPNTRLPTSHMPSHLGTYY
# Summary of the method: as §1
# ELF1 = ELF1 (Homo sapiens, UniProt P32519 1-619)
# Chain of ELF1 (P32519 whole entry): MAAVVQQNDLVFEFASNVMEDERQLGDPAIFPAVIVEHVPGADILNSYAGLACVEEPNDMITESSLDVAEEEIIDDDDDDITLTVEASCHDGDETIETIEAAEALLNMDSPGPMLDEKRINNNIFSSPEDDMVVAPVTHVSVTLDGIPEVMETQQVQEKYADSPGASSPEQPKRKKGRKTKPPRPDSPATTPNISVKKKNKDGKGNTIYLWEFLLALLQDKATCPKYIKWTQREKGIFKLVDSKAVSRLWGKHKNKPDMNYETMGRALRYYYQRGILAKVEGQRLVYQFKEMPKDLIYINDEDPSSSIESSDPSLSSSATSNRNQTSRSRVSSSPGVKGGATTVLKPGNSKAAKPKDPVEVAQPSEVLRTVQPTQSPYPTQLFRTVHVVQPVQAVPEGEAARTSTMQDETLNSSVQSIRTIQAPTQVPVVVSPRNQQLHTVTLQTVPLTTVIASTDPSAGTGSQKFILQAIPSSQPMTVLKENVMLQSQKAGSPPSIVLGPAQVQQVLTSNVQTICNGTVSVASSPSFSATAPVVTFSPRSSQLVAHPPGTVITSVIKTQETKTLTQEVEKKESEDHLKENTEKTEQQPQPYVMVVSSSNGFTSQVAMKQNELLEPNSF
# Summary of the method: as §1
# ELK3 = target: T5, ELK3 (Homo sapiens, UniProt P41970 1-407)
# T5 sequence: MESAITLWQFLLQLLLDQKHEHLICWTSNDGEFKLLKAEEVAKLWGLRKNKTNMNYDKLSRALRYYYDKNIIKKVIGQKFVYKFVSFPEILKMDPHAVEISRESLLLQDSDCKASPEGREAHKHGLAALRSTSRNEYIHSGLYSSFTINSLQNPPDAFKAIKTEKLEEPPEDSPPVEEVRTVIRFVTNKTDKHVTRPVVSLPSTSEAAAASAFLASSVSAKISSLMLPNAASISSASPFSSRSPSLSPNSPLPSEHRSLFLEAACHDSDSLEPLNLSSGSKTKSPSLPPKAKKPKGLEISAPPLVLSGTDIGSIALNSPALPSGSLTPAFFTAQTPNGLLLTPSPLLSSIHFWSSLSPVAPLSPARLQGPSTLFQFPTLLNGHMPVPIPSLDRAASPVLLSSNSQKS
# Summary of the method: as §1
# SPIC = target: T6, SPIC (Homo sapiens, UniProt Q8N5J4 1-248)
# T6 sequence: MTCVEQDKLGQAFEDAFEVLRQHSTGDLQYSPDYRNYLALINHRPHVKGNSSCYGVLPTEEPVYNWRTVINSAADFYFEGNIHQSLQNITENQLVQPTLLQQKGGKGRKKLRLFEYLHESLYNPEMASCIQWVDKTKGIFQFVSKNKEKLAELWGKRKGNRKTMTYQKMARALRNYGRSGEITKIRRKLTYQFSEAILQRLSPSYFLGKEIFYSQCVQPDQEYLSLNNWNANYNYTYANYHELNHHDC
# Summary of the method: as §1
# ELK4 = target: T7, ELK4 (Homo sapiens, UniProt P28324-2 1-405)
# T7 sequence: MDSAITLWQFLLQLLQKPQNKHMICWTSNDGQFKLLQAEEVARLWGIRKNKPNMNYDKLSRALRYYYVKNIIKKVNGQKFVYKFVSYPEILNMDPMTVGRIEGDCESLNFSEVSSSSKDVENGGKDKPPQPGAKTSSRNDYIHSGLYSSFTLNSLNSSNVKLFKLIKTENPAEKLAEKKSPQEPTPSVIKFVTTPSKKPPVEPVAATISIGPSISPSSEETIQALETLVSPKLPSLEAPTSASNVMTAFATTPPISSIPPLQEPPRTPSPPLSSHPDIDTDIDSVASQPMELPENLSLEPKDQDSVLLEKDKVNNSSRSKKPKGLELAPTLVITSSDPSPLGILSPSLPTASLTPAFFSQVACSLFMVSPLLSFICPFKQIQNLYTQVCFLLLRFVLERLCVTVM
# Summary of the method: as §1
# ERF = target: T8, ERF (Homo sapiens, UniProt P50548 1-548)
# T8 sequence: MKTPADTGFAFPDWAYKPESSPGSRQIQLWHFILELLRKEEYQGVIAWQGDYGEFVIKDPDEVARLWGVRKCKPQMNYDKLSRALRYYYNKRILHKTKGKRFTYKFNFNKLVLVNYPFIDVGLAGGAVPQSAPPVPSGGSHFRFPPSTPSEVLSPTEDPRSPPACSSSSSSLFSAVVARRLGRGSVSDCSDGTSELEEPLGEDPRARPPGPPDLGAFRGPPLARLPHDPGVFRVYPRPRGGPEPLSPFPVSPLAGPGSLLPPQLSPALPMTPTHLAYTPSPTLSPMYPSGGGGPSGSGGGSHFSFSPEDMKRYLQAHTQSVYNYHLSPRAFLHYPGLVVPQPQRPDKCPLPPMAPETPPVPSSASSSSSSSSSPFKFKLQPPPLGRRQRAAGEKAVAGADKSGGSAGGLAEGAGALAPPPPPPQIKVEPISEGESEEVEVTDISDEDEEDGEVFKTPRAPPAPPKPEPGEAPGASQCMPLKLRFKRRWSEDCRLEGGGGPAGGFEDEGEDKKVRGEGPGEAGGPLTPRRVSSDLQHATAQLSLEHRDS
# Summary of the method: as §1
# ETV3L = target: T9, ETV3L (Homo sapiens, UniProt Q6ZN32 1-361)
# T9 sequence: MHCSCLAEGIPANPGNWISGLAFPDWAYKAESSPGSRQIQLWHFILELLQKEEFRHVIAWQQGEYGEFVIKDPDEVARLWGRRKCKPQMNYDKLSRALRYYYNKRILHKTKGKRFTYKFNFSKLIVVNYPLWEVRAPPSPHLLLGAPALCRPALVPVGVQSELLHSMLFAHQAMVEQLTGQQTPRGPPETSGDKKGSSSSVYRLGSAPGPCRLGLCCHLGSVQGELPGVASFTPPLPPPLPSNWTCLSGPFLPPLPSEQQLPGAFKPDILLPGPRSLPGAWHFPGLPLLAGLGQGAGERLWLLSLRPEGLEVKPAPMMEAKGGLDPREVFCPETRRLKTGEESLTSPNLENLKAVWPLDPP
# Summary of the method: as §1
# ETS2 = target: T10, ETS2 (Homo sapiens, UniProt P15036 1-469)
# T10 sequence: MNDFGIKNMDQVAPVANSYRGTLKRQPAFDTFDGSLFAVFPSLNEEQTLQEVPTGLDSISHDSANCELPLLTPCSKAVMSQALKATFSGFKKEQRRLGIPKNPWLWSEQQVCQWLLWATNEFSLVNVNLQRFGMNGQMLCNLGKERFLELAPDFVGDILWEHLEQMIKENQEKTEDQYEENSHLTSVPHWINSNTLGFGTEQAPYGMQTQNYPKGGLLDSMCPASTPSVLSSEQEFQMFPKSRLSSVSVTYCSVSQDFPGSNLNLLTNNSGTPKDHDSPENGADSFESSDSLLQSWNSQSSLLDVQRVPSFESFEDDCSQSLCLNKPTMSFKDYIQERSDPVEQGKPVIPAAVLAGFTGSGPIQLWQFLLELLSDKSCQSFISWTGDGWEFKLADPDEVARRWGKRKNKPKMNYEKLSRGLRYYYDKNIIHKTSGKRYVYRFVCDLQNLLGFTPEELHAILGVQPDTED
# Summary of the method: as §1
# ETV3 = target: T11, ETV3 (Homo sapiens, UniProt P41162-2 1-143)
# T11 sequence: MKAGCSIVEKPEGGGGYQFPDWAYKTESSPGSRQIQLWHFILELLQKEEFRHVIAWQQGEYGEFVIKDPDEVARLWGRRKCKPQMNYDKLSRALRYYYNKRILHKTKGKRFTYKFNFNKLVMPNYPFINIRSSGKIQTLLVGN
# Summary of the method: as §1
# ETV6 = ETV6 (Homo sapiens, UniProt P41212 1-452)
# Chain of ETV6 (P41212 whole entry): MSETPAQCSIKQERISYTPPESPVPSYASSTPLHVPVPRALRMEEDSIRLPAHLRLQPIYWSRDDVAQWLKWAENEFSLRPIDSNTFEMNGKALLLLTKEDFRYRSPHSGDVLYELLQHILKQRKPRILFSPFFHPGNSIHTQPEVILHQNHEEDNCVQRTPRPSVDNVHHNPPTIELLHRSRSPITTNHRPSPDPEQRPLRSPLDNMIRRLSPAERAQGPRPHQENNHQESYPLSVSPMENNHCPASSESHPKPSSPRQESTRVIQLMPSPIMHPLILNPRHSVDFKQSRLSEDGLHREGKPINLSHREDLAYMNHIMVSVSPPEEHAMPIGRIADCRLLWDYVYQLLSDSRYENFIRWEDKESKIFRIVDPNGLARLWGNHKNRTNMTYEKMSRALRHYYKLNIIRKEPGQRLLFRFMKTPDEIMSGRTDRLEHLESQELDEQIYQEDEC
# Summary of the method: as §1
sequence,measurement,setting,value
AGTCTC,binding signal,FLI1,"1.04 fold enrichment (6-mer frequency, TF over GST control)"
same,binding signal,ELK1,"1.02 fold enrichment (6-mer frequency, TF over GST control)"
same,binding signal,GABPA,"1.01 fold enrichment (6-mer frequency, TF over GST control)"
same,binding signal,ERG,"1.06 fold enrichment (6-mer frequency, TF over GST control)"
same,binding signal,ELF1,"1.05 fold enrichment (6-mer frequency, TF over GST control)"
same,binding signal,ELK3,"1.03 fold enrichment (6-mer frequency, TF over GST control)"
same,binding signal,SPIC,"1.1 fold enrichment (6-mer frequency, TF over GST control)"
same,binding signal,ELK4,"1.05 fold enrichment (6-mer frequency, TF over GST control)"
same,binding signal,ERF,"1.04 fold enrichment (6-mer frequency, TF over GST control)"
same,binding signal,ETV3L,"1.06 fold enrichment (6-mer frequency, TF over GST control)"
same,binding signal,ETS2,"1.05 fold enrichment (6-mer frequency, TF over GST control)"
same,binding signal,ETV3,"1.09 fold enrichment (6-mer frequency, TF over GST control)"
same,binding signal,ETV6,"1.04 fold enrichment (6-mer frequency, TF over GST control)"
